# Assay results from the supplement of paper PMC4466140.
# B1: unnamed (peptide)
# chain: KTKQQKPAIPQKKSF
# B2: unnamed (peptide)
# chain: RRRDFGAPANKRPRR
# Target: AgAbp1
# Assay: SPOT peptide array binding signal intensity (averaged, normalized) (arbitrary units (background-subtracted, floor 0; scale differs between SH3 domains)); higher = stronger binding of the SH3 domain to the peptide
# Method: (§1)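 GST-tagged SH3 domains from S. cerevisiae (Sc), A. gossypii (Ag), C. albicans (Ca) and S. pombe (Sp) were incubated at 10 ug/ml overnight at 4 C on cellulose SPOT membranes carrying 292 synthetic 15-mer peptides mined from the S. cerevisiae proteome (cysteines replaced by serines). Binding was detected with anti-GST antibody, HRP secondary and chemiluminescence, quantified with Genespotter, and reported as normalized spot intensities averaged over biological replicates.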
row,Binder,SPOT peptide array binding signal intensity
1,B1,2190
2,B2,45

# Target: AgBbc1
# Assay: as above
# Method: as §1
row,Binder,SPOT peptide array binding signal intensity
1,B1,16.5
2,B2,223

# Target: AgBem1-D1
# Assay: as above
# Method: as §1
row,Binder,SPOT peptide array binding signal intensity
1,B1,7
2,B2,179

# Target: AgBzz1-D1
# Assay: as above
# Method: as §1
row,Binder,SPOT peptide array binding signal intensity
1,B1,73
2,B2,60

# Target: AgBzz1-D2
# Assay: as above
# Method: as §1
row,Binder,SPOT peptide array binding signal intensity
1,B1,21
2,B2,18

# Target: AgCyk3
# Assay: as above
# Method: as §1
row,Binder,SPOT peptide array binding signal intensity
1,B1,≤ 0
2,B2,5

# Target: AgFus1
# Assay: as above
# Method: as §1
row,Binder,SPOT peptide array binding signal intensity
1,B1,≤ 0
2,B2,374

# Target: AgHof1
# Assay: as above
# Method: as §1
row,Binder,SPOT peptide array binding signal intensity
1,B1,35.5
2,B2,57.5

# Target: AgHse1
# Assay: as above
# Method: as §1
row,Binder,SPOT peptide array binding signal intensity
1,B1,≤ 0
2,B2,156

# Target: AgLsb1
# Assay: as above
# Method: as §1
row,Binder,SPOT peptide array binding signal intensity
1,B1,≤ 0
2,B2,0.75

# Target: AgLsb4
# Assay: as above
# Method: as §1
row,Binder,SPOT peptide array binding signal intensity
1,B1,1.5
2,B2,56.5

# Target: AgMyo5
# Assay: as above
# Method: as §1
row,Binder,SPOT peptide array binding signal intensity
1,B1,4
2,B2,0.5

# Target: AgNbp2
# Assay: as above
# Method: as §1
row,Binder,SPOT peptide array binding signal intensity
1,B1,14
2,B2,39

# Target: AgRvs167
# Assay: as above
# Method: as §1
row,Binder,SPOT peptide array binding signal intensity
1,B1,0.333
2,B2,6

# Target: AgSho1
# Assay: as above
# Method: as §1
row,Binder,SPOT peptide array binding signal intensity
1,B1,≤ 0
2,B2,10

# Target: AgSla1-D1-D2
# Assay: as above
# Method: as §1
row,Binder,SPOT peptide array binding signal intensity
1,B1,17
2,B2,27.5

# Target: AgSla1-D3
# Assay: as above
# Method: as §1
row,Binder,SPOT peptide array binding signal intensity
1,B1,19.5
2,B2,4.75

# Target: CaAbp1-D1
# Assay: as above
# Method: as §1
row,Binder,SPOT peptide array binding signal intensity
1,B1,4040
2,B2,106

# Target: CaAbp1-D2
# Assay: as above
# Method: as §1
row,Binder,SPOT peptide array binding signal intensity
1,B1,6440
2,B2,126

# Target: CaBbc1
# Assay: as above
# Method: as §1
row,Binder,SPOT peptide array binding signal intensity
1,B1,149
2,B2,546

# Target: CaBem1-D1
# Assay: as above
# Method: as §1
row,Binder,SPOT peptide array binding signal intensity
1,B1,3
2,B2,52.5

# Target: CaBzz1-D1
# Assay: as above
# Method: as §1
row,Binder,SPOT peptide array binding signal intensity
1,B1,742
2,B2,116

# Target: CaBzz1-D2
# Assay: as above
# Method: as §1
row,Binder,SPOT peptide array binding signal intensity
1,B1,584
2,B2,124

# Target: CaCyk3
# Assay: as above
# Method: as §1
row,Binder,SPOT peptide array binding signal intensity
1,B1,2
2,B2,17

# Target: CaFus1
# Assay: as above
# Method: as §1
row,Binder,SPOT peptide array binding signal intensity
1,B1,≤ 0
2,B2,241

# Target: CaHof1
# Assay: as above
# Method: as §1
row,Binder,SPOT peptide array binding signal intensity
1,B1,2
2,B2,0.5

# Target: CaHse1
# Assay: as above
# Method: as §1
row,Binder,SPOT peptide array binding signal intensity
1,B1,1.75
2,B2,2.25

# Target: CaLsb1
# Assay: as above
# Method: as §1
row,Binder,SPOT peptide array binding signal intensity
1,B1,≤ 0
2,B2,≤ 0

# Target: CaLsb4
# Assay: as above
# Method: as §1
row,Binder,SPOT peptide array binding signal intensity
1,B1,≤ 0
2,B2,67.5

# Target: CaMyo5
# Assay: as above
# Method: as §1
row,Binder,SPOT peptide array binding signal intensity
1,B1,1.5
2,B2,2.25

# Target: CaNbp2
# Assay: as above
# Method: as §1
row,Binder,SPOT peptide array binding signal intensity
1,B1,≤ 0
2,B2,138

# Target: CaRvs167
# Assay: as above
# Method: as §1
row,Binder,SPOT peptide array binding signal intensity
1,B1,2.33
2,B2,16

# Target: CaRvs167-3
# Assay: as above
# Method: as §1
row,Binder,SPOT peptide array binding signal intensity
1,B1,1.5
2,B2,4.5

# Target: CaSho1
# Assay: as above
# Method: as §1
row,Binder,SPOT peptide array binding signal intensity
1,B1,≤ 0
2,B2,116

# Target: CaSla1-D1-D2
# Assay: as above
# Method: as §1
row,Binder,SPOT peptide array binding signal intensity
1,B1,1260
2,B2,66

# Target: CaSla1-D3
# Assay: as above
# Method: as §1
row,Binder,SPOT peptide array binding signal intensity
1,B1,≤ 0
2,B2,4.75

# Target: ScAbp1
# Assay: as above
# Method: as §1
row,Binder,SPOT peptide array binding signal intensity
1,B1,1480
2,B2,79

# Target: ScBbc1
# Assay: as above
# Method: as §1
row,Binder,SPOT peptide array binding signal intensity
1,B1,3
2,B2,65

# Target: ScBem1-D1
# Assay: as above
# Method: as §1
row,Binder,SPOT peptide array binding signal intensity
1,B1,15
2,B2,94

# Target: ScBzz1-D1
# Assay: as above
# Method: as §1
row,Binder,SPOT peptide array binding signal intensity
1,B1,37
2,B2,32

# Target: ScBzz1-D2
# Assay: as above
# Method: as §1
row,Binder,SPOT peptide array binding signal intensity
1,B1,19.5
2,B2,29

# Target: ScCyk3
# Assay: as above
# Method: as §1
row,Binder,SPOT peptide array binding signal intensity
1,B1,≤ 0
2,B2,100

# Target: ScFus1
# Assay: as above
# Method: as §1
row,Binder,SPOT peptide array binding signal intensity
1,B1,≤ 0
2,B2,163

# Target: ScHof1
# Assay: as above
# Method: as §1
row,Binder,SPOT peptide array binding signal intensity
1,B1,7.75
2,B2,2

# Target: ScHse1
# Assay: as above
# Method: as §1
row,Binder,SPOT peptide array binding signal intensity
1,B1,54.5
2,B2,584

# Target: ScLsb1
# Assay: as above
# Method: as §1
row,Binder,SPOT peptide array binding signal intensity
1,B1,4
2,B2,4.5

# Target: ScLsb2
# Assay: as above
# Method: as §1
row,Binder,SPOT peptide array binding signal intensity
1,B1,≤ 0
2,B2,1.5

# Target: ScLsb3
# Assay: as above
# Method: as §1
row,Binder,SPOT peptide array binding signal intensity
1,B1,328
2,B2,810

# Target: ScLsb4
# Assay: as above
# Method: as §1
row,Binder,SPOT peptide array binding signal intensity
1,B1,≤ 0
2,B2,15.5

# Target: ScMyo3
# Assay: as above
# Method: as §1
row,Binder,SPOT peptide array binding signal intensity
1,B1,19
2,B2,9

# Target: ScMyo5
# Assay: as above
# Method: as §1
row,Binder,SPOT peptide array binding signal intensity
1,B1,4.75
2,B2,11

# Target: ScNbp2
# Assay: as above
# Method: as §1
row,Binder,SPOT peptide array binding signal intensity
1,B1,≤ 0
2,B2,76.5

# Target: ScPex13
# Assay: as above
# Method: as §1
row,Binder,SPOT peptide array binding signal intensity
1,B1,0.75
2,B2,8.25

# Target: ScRvs167
# Assay: as above
# Method: as §1
row,Binder,SPOT peptide array binding signal intensity
1,B1,4.67
2,B2,31.8

# Target: ScSho1
# Assay: as above
# Method: as §1
row,Binder,SPOT peptide array binding signal intensity
1,B1,3
2,B2,688

# Target: ScSla1-D1-D2
# Assay: as above
# Method: as §1
row,Binder,SPOT peptide array binding signal intensity
1,B1,213
2,B2,611

# Target: ScSla1-D3
# Assay: as above
# Method: as §1
row,Binder,SPOT peptide array binding signal intensity
1,B1,7.25
2,B2,25

# Target: SpAbp1-D1
# Assay: as above
# Method: as §1
row,Binder,SPOT peptide array binding signal intensity
1,B1,1420
2,B2,30.5

# Target: SpBbc1
# Assay: as above
# Method: as §1
row,Binder,SPOT peptide array binding signal intensity
1,B1,2.5
2,B2,18

# Target: SpBzz1-D1
# Assay: as above
# Method: as §1
row,Binder,SPOT peptide array binding signal intensity
1,B1,256
2,B2,225

# Target: SpBzz1-D2
# Assay: as above
# Method: as §1
row,Binder,SPOT peptide array binding signal intensity
1,B2,≤ 0

# Target: SpCyk3
# Assay: as above
# Method: as §1
row,Binder,SPOT peptide array binding signal intensity
1,B2,4

# Target: SpHof1
# Assay: as above
# Method: as §1
row,Binder,SPOT peptide array binding signal intensity
1,B2,367

# Target: SpHof1-2
# Assay: as above
# Method: as §1
row,Binder,SPOT peptide array binding signal intensity
1,B2,21.5

# Target: SpHof1-3
# Assay: as above
# Method: as §1
row,Binder,SPOT peptide array binding signal intensity
1,B2,342

# Target: SpHse1
# Assay: as above
# Method: as §1
row,Binder,SPOT peptide array binding signal intensity
1,B2,108

# Target: SpLsb1
# Assay: as above
# Method: as §1
row,Binder,SPOT peptide array binding signal intensity
1,B2,1.5

# Target: SpLsb4
# Assay: as above
# Method: as §1
row,Binder,SPOT peptide array binding signal intensity
1,B2,406

# Target: SpMyo1
# Assay: as above
# Method: as §1
row,Binder,SPOT peptide array binding signal intensity
1,B2,19

# Target: SpNbp2
# Assay: as above
# Method: as §1
row,Binder,SPOT peptide array binding signal intensity
1,B2,42

# Target: SpPex13
# Assay: as above
# Method: as §1
row,Binder,SPOT peptide array binding signal intensity
1,B2,15

# Target: SpRvs167
# Assay: as above
# Method: as §1
row,Binder,SPOT peptide array binding signal intensity
1,B2,12.2

# Target: SpSla1-D1-D2
# Assay: as above
# Method: as §1
row,Binder,SPOT peptide array binding signal intensity
1,B2,≤ 0

# Target: SpSla1-D3
# Assay: as above
# Method: as §1
row,Binder,SPOT peptide array binding signal intensity
1,B2,8
